# Results from PubChem BioAssay AID504710 (Sanford-Burnham Center for Chemical Genomics, 2011).
# Activity calls are given as the source filed them.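 The calls were made as follows: active = inhibition reaching about 16% in any single replicate (limit read from the data); inactive = the rest.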
# Target: Hexokinase HKDC1 (Homo sapiens) (UniProt Q2TB90)
# Assay: HKDC1 hexokinase inhibitors, confirmation, biochemical, single concentration (AID 504710)
# Settings: recombinant HKDC1, G6PDH/diaphorase/resazurin fluorescence; at 20 µM; hits give high values
# Hexokinase HKDC1 (Homo sapiens), sequence (Q2TB90 whole entry, looked up): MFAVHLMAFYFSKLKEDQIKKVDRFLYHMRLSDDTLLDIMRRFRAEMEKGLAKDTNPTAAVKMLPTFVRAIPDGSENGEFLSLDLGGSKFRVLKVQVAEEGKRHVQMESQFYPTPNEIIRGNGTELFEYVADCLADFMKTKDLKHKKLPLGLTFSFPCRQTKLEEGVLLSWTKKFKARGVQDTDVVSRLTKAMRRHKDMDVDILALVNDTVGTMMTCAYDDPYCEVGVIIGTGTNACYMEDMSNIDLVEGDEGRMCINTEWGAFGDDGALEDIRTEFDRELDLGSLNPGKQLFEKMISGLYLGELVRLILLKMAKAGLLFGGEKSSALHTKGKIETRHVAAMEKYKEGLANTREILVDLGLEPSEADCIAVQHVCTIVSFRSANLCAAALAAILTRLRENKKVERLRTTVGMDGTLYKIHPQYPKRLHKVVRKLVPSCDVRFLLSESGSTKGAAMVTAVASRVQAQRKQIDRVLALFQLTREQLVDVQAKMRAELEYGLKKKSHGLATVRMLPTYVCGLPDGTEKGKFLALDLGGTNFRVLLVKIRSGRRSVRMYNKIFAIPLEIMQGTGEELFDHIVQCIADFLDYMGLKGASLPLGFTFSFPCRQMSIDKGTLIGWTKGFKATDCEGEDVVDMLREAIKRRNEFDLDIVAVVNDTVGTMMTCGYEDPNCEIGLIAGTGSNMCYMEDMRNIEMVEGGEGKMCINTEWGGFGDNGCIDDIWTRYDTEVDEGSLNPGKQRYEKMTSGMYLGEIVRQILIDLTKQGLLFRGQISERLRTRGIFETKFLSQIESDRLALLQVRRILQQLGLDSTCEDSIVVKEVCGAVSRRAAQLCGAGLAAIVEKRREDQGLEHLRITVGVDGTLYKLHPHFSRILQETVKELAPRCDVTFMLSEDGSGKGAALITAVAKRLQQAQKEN
row,SMILES,inhibition
1,CC(=NNc1nc2ccccc2o1)c1cc2ccccc2cn1,-77.2% (inactive)
2,Cc1ccc(C)c(-n2c3nc(=O)[nH]c(=O)c-3cc3cc([N+](=O)[O-])ccc32)c1,39.2% (active)
3,COc1ccccc1C1=NNC(=Nc2cccc(S(=O)(=O)N(C)C)c2)SC1,-177% (inactive)
4,CC(C)c1nc2oc3c(NCC4CCCO4)ncnc3c2c2c1COC(C)(C)C2 (stereo unspecified),62.8% (active)
5,COc1cc2c(cc1OC)-c1cc(NCc3ccccn3)nc(=O)n1CC2,54% (active)
6,Clc1cccc(N=C2NN=C(c3ccc4c(c3)OCCO4)CS2)c1,-99.6% (inactive)
7,Fc1ccccc1N=C1NN=C(c2ccccc2)CS1,-53.4% (inactive)
8,O=C(NNC(=S)Nc1ccc(Cl)c(Cl)c1)c1ccccn1,-74.1% (inactive)
9,Cn1c2ccccc2c(=O)c2c(=O)n(-c3ccc(F)cc3)c(-c3cccs3)nc21,66% (active)
10,Cc1cc2cc(CCNC(=O)c3ccc(S(=O)(=O)N4CCOCC4)cc3)c(=O)[nH]c2cc1C,45% (active)
11,COC(=O)c1ccc(NCc2cc(O)ccc2O)cc1,65.1% (active)
12,N#Cc1c(SCC(=O)Nc2nc3ccc(Br)cc3s2)sc2c(O)cc(=O)[nH]c12,44.9% (active)
13,CCOc1ccc2c(c1)C(NC(C)=O)C(=O)N2CCN1CCOCC1 (stereo unspecified),60.9% (active)
14,Cc1cc(C)nc(/N=c2/ssnc2Cl)c1,-84.2% (inactive)
15,O=C1C(N2CCOCC2)=C(n2nnc3ccccc32)C(=O)c2ccccc21,54.8% (active)
16,Cc1ccc(S(=O)(=O)/N=C2/C=C(Sc3ncn[nH]3)C(=O)c3ccccc32)cc1,63.3% (active)
